Out of some 220,000 compounds screened, about 2,000 (0.91%) were called active. Another 2% or so got no clear call; they are omitted. Rule as the data show it: inconclusive = inhibition above about 80% without an active follow-up result; inactive = below that; test concentration not stated here. Only a sample is shown. Potency and affinity values are given separately.
Assay: M. tuberculosis H37Rv growth inhibitors, H37Rv strain (AID 1626);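 also: bacteria incubated seven days before Alamar blue readout; 0% = bacteria only wells and 100% = bacteria with antibiotic wells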
Details: hits give high values, concentration not given here

Row | Compound | inhibition
1 | CC(=O)N1CCN(C(=S)c2ccc(-c3ccc(Cl)cc3)o2)CC1 | 4.85% (inactive)
2 | O=C(NC1=NCCS1)c1cc2ccccc2o1 | -1.2% (inactive)
3 | CCc1nnc(NC(=O)c2ccc(-c3ccc(Cl)cc3)o2)s1 | 3.33% (inactive)
4 | CCn1nnc(NC(=O)Cc2ccc(Cl)cc2)n1 | -0.3% (inactive)
5 | COc1ccccc1NC(=S)NC(=O)c1ccc(-c2ccc(Cl)cc2)o1 | 79.3% (inactive)
6 | CCCn1nnc(NC(=O)c2ccc(-c3cccc(Cl)c3)o2)n1 | 0.76% (inactive)
7 | CCOC(=O)c1cc(CC)sc1N1C(=O)CC(Sc2ncccc2C(=O)O)C1=O (configuration not stated) | 2.89% (inactive)
8 | Cc1ccc(S(=O)(=O)N(C)C)cc1NC(=O)C1CCC1 | -2.34% (inactive)
9 | CCOc1ccc(N(CC(=O)Nc2c(C)cccc2C)S(=O)(=O)c2c(C)[nH]c(=O)[nH]c2=O)cc1 | 7.56% (inactive)
10 | CC(C)Cn1c(N2CCN(C(=O)c3cccs3)CC2)nc2ccccc21 | -13.3% (inactive)
11 | CCn1c(N2CCN(C(=O)/C=C/c3ccccc3)CC2)nc2ccccc21 | 0.45% (inactive)
12 | CCOc1ccc(CC(=NCCc2ccccc2)C2=C(O)CC(C)(C)CC2=O)cc1OCC | 6.31% (inactive)
13 | CCn1c(SCC(=O)Nc2ccc3c(c2)OCCO3)nnc1-c1c[nH]c2ccccc12 | -6.16% (inactive)
14 | O=C(Nc1nn[nH]n1)c1cccc(Oc2ccccc2)c1 | -4.2% (inactive)
15 | O=C(Nc1nnc(-c2cccs2)o1)c1ccco1 | 71.2% (inactive)
16 | COc1cccc(C(=O)Nc2nnc(-c3cccs3)s2)c1 | 8.53% (inactive)
17 | O=C(Nc1cccc(C(F)(F)F)c1)c1cc(-c2cccs2)on1 | -6.91% (inactive)
18 | CCCCNc1ccc(S(N)(=O)=O)cc1[N+](=O)[O-] | -3.02% (inactive)
19 | COC(=O)C1C(O)=C(C=Nc2ccccc2)C(=O)CC1(C)C (configuration not stated) | 18% (inactive)
20 | COC(=O)C1C(O)=C(C=Nc2cccc3ccccc23)C(=O)CC1(C)C (configuration not stated) | 55% (inactive)
21 | CC1CCN(C(=O)c2ccc(N3CC4CC(C3)c3cccc(=O)n3C4)c([N+](=O)[O-])c2)CC1 (configuration not stated) | -2.48% (inactive)

Row | Compound | inhibition
22 | Nc1cc(=O)[nH]c(SCC(=O)Nc2ccccc2Sc2ccccc2)n1 | 0.31% (inactive)
23 | Nn1c(SCc2ccc(F)cc2)nnc1-c1cccnc1 | 0.75% (inactive)
24 | Cc1ccc2nc(N=C(N)N)nc(C)c2c1 | 8.48% (inactive)
25 | Cc1nc(/N=C(\N)Nc2ccccc2)nc2ccccc12 | -4.15% (inactive)
26 | Cc1cc(C)c2nc(/N=C(\N)NC(=O)c3ccccc3)nc(C)c2c1 | 5.97% (inactive)
27 | CCCC(=O)N/C(N)=N/c1nc(C)c2cc(C)ccc2n1 | 31.5% (inactive)
28 | O=C(NCCNC(=O)c1ccc([N+](=O)[O-])cc1)c1ccncc1 | -5.65% (inactive)
29 | O=S(=O)(Nc1cccc2cn[nH]c12)c1ccc(F)cc1 | -1.2% (inactive)
30 | CC(=O)NCCOc1ccc2oc3ccccc3c2c1 | 14.2% (inactive)
31 | C/C(=N\OCC(=O)NC12CC3CC(CC(C3)C1)C2)c1cc2ccccc2o1 | 24.4% (inactive)
32 | O=C(c1ccccc1)N1CCCC(C(=O)N2CCN(c3ccccc3)CC2)C1 (configuration not stated) | -13.7% (inactive)
33 | OC(COCC(F)(F)C(F)(F)C(F)(F)C(F)F)Cn1c2ccccc2c2ccccc21 (configuration not stated) | 47.2% (inactive)
34 | CC(=O)N(C)c1ccc(OCC(O)Cn2c3ccc(Cl)cc3c3cc(Cl)ccc32)cc1 (configuration not stated) | -0.39% (inactive)
35 | CCn1c(SCC(=O)Nc2nc(C)cs2)nnc1-c1cccnc1 | 10.4% (inactive)
36 | O=C(NCc1cccnc1)/C(=C/c1ccc(-c2cccc(Cl)c2)o1)S(=O)(=O)c1ccccc1 | 56.8% (inactive)
37 | O=C(NCc1cccnc1)c1ccc(-c2ccc(Cl)cc2)o1 | -1.29% (inactive)
38 | CCn1c(NCc2ccccc2Cl)nc2ccccc21 | 1.72% (inactive)
39 | CCS(=O)(=O)c1nc2ccccc2n1Cc1ccccc1Cl | 0.3% (inactive)
40 | CC(=O)NCCc1nc2ccccc2n1Cc1ccccc1 | 2.23% (inactive)
41 | CC(=O)NCCCc1nc2ccccc2n1Cc1ccccc1C | -3.1% (inactive)
42 | CCC(=O)Nc1nonc1-c1nc2ccccc2n1Cc1cccc2ccccc12 | 20.3% (inactive)

Row | Compound | inhibition
43 | CC(=O)Nc1nc2ccccc2n1CCN(C)C | -1.12% (inactive)
44 | CC(=O)NCc1nc2ccccc2n1Cc1ccccc1C | -1.94% (inactive)
45 | Cc1ccccc1Cn1c(C(C)O)nc2ccccc21 (configuration not stated) | 1.24% (inactive)
46 | Cc1cc(C)c(C(=O)Nc2ccc(Br)c(C(F)(F)F)c2)c(C)c1 | 50.8% (inactive)
47 | C=CCN(C(=O)CNC(=O)c1ccco1)C(C(=O)NC1CCCCC1)c1ccccc1 (configuration not stated) | -3.02% (inactive)
48 | COc1ccc2nc3sc(C(=O)NCCN4CCc5ccccc5C4)cc3cc2c1 | 11.3% (inactive)
49 | Cn1c(CCNC(=O)OC(C)(C)C)n[nH]c1=S | -7.46% (inactive)
50 | CC12CCC(C(=O)Nc3ccccc3N3CCOCC3)(CC1=O)C2(C)C (configuration not stated) | -3.66% (inactive)
51 | COc1cccc(N=Cc2c[nH][nH]c2=O)c1 | -5.96% (inactive)
52 | O=c1[nH][nH]cc1C=Nc1ccc(Cl)cc1 | 4.25% (inactive)
53 | C/[N+]([O-])=C/c1c(OCc2ccc(Cl)cc2Cl)ccc2ccccc12 | 10.9% (inactive)
54 | Cc1c(C(=O)Nc2ccc(F)cc2)c2ccccn2c1CCc1ccncc1 | 1.73% (inactive)
55 | Cc1ccc(C)c(Cn2c(=O)n(CCC(=O)NCc3ccco3)c(=O)c3sccc32)c1 | -2.02% (inactive)
56 | O=C1CC(c2ccco2)CC2=C1C(c1ccccc1)n1nc(C(F)(F)F)nc1N2 (configuration not stated) | 2.19% (inactive)
57 | CCOC(=O)c1sc(NC(=O)COC(=O)CNC(=O)C2CCCCC2)c(C(=O)OCC)c1C | -1.65% (inactive)
58 | O=C(COc1nc2ccccc2nc1N1CCOCC1)NC1CCCCC1 | 5.49% (inactive)
59 | CC(=O)Nc1ccc(S(=O)(=O)N2CCN(c3nnnn3-c3ccccc3)CC2)cc1 | -0.88% (inactive)
60 | O=S(=O)(CS(=O)(=O)c1ccc(Cl)cc1)c1ccc(Cl)cc1 | 6.17% (inactive)
61 | c1ccc(-c2nc(C3CCCCC3)no2)cc1 | 3.47% (inactive)
62 | c1ccc(-c2cc(-c3nc(-c4ccccn4)no3)c3ccccc3n2)cc1 | 9.71% (inactive)

— PubChem BioAssay AID1626 (SRMLSC, 2009)
